Inconclusive results are not listed. A call without a number means that no potency is given here. Activity calls are given as the source filed them. The call rests on the fitted dose curve; in most records, active means well fitted inhibition curve with a large enough effect in the repeat runs; inconclusive means weak or mixed curves; inactive means flat fitted curve, though single readings scatter.
molecular target: Voltage-gated inwardly rectifying potassium channel KCNH2 (Homo sapiens) (UniProt Q12809); assay: Human Ether-a-go-go-Related Gene (hERG) channel small molecule antagonists: fluorescence cell-based qHTS assay (AID 1671200); conditions: hERG-U2OS cells, FluxOR thallium flux fluorescence; series mostly up to 76.8 µM; further: nearly all actives have a fitted effect of over 50% in size
Source text: National Center for Advancing Translational Sciences [NCATS]
U.S. Environmental Protection Agency [EPA]
National Institutes of Environmental Health Sciences [NIEHS]
National Toxicology Program [NTP]
U.S. Food and Drug Administration [FDA]
Mutations in the hERG channel cause Long QT (LQT) syndrome. LQT syndrome is a cardiac disorder which can cause ventricle arrhythmia and sudden death. Additionally, compounds which block the hERG channel can cause acquired LQT syndrome. Several FDA approved drugs have been removed from the market due to their hERG blocking activity. A cell-based hERG channel inhibition assay can be used to screen chemical compounds that inhibit hERG channel. This assay measures hERG channel activity using thallium ions as surrogate ions to measure potassium into the cells.
Tox21 Assay Protocol Summary:
hERG-U2OS cells were resuspended in culture medium and dispensed into 1536-well, black wall/clear-bottom plates at 1000cells/well/3uL using a Multidrop Combi dispenser (Thermo Fisher, Waltham, MA). After plates were incubated at 37 C overnight, 3 uL of Loading Buffer provided by FluxOR II Potassium Ion Channel Assay kit (Thermo, Carlsbad, CA) was added to each well. The assay plates were then incubated at room temperature in the dark for 1h. […] After the assay plates were incubated at room temperature for 10 min, 1 uL of Stimulus Buffer provided by FluxOR II Potassium Ion Channel Assay kit was added into each well and fluorescence intensity (480nm excitation/540nm emission) was continuously measured for 2 min at 1 second intervals using a Functional Drug Screening System (FDSS) 7000EX kinetic plate reader (Hamamatsu, Japan).
Potency means the concentration at half of the fitted maximal effect.

Chain of Voltage-gated inwardly rectifying potassium channel KCNH2 (Homo sapiens) (Q12809 whole entry, looked up): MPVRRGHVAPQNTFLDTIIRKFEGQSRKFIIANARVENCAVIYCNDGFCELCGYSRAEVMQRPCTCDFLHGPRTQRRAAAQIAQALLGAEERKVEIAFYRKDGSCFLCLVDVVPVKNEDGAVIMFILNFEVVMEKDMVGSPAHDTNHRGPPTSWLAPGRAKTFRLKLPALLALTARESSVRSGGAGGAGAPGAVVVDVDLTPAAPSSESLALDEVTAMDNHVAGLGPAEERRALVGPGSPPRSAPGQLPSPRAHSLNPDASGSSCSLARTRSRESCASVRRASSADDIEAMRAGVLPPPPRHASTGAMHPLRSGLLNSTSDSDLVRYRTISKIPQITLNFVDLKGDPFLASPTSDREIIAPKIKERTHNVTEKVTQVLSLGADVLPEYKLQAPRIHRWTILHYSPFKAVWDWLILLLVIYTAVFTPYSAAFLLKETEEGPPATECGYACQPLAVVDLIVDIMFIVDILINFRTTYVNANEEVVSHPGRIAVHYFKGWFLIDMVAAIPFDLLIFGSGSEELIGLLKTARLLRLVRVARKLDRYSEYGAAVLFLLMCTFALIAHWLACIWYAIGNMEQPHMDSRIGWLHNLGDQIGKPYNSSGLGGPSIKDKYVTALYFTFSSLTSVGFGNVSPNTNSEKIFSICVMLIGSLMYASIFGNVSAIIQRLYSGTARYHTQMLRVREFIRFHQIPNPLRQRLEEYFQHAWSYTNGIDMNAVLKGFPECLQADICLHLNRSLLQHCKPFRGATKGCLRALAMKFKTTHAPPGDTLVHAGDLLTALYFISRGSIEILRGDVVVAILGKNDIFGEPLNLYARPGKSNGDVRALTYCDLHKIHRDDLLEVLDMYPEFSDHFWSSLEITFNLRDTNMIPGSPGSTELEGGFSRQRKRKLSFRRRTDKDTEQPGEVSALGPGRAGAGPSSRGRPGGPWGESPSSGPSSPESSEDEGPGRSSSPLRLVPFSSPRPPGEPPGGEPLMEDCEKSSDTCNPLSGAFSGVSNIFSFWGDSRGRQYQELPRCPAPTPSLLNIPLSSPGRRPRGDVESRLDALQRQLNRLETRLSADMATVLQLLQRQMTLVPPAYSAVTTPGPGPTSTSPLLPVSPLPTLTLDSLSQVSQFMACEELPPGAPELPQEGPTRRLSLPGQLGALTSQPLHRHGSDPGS

Structure (SMILES) | Potency
Nc1ccccc1C(=O)O | inactive
CCNc1nc(NC(C)C)nc(SC)n1 | inactive
NCCc1ccc(O)cc1 | inactive
c1cc2c3c(cccc3c1)CC2 | inactive
Cc1cc(Cl)ccc1O | inactive
CC(C)OC(=O)Nc1ccccc1 | inactive
CCCN(CCC)c1c([N+](=O)[O-])cc(C(F)(F)F)cc1[N+](=O)[O-] | inactive
Clc1ccc(Cl)cc1 | inactive
C=CCO | inactive
Cn1cc(-c2ccccc2)c(=O)c(-c2cccc(C(F)(F)F)c2)c1 | inactive
Nc1ccc(Br)cc1 | inactive
CN(C)N=O | inactive
C1CC2OC2CC1C1CO1 (stereo not given) | inactive
O=[N+]([O-])c1ccc(Oc2ccc(Cl)cc2Cl)cc1 | 19.5 µM (active)
[O-][Cl+2]([O-])O | inactive
CCCCCCCCCCCC#N | inactive
Cc1[nH]c(=O)n(C(C)(C)C)c(=O)c1Cl | inactive
Cc1ccccc1O | inactive
CC1OC(C)OC(C)O1 (stereo not given) | inactive
CCOP(=S)(OCC)Oc1cnc2ccccc2n1 | inactive

Structure (SMILES) | Potency
CCOP(=S)(OCC)SCCSCC | inactive
O=C(O)c1ccccn1 | inactive
O=S(=O)(c1ccc(Cl)cc1)c1cc(Cl)c(Cl)cc1Cl | inactive
CCCCCOC(=O)c1ccccc1C(=O)OCCCCC | inactive
Nc1ccc(Cc2ccc(N)cc2)cc1 | inactive
CCOP(OCC)OCC | inactive
CC(C)=C[C@@H]1[C@@H](C(=O)OCc2coc(Cc3ccccc3)c2)C1(C)C | inactive
O=[N+]([O-])c1ccc([As](=O)(O)O)cc1 | inactive
C[C@]12CC[C@H]3[C@@H](CC[C@@]45O[C@@H]4C(O)=C(C#N)C[C@]35C)[C@@H]1CC[C@@H]2O | inactive
ClCc1cccnc1 | inactive
COCCl | inactive
CN(C)CCO | inactive
C#CCN(C)[C@H](C)Cc1ccccc1 | inactive
CCNc1nc(NC(C)(C)C)nc(SC)n1 | inactive
CCCN(CCC)N=O | inactive
CC(C#N)CCC#N (stereo not given) | inactive
O=c1ccc(=O)[nH][nH]1 | inactive
CC(Oc1ccc(Cl)cc1Cl)C(=O)O (stereo not given) | inactive
C=C(C)CCl | inactive
CCCCOC(=O)c1ccccc1C(=O)OCCCC | inactive

Source: PubChem BioAssay (Tox21)
